Assay [1] in a line: Cell Viability - HepG2 (AID 433; calls by dose curve;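 further: potency means the concentration at half of the fitted maximal effect; cells exposed to compound for 40 hours; potency for ATP loss meaning cytotoxicity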). Conditions: qHTS. In short, it runs like this: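 HepG2 hepatocellular carcinoma cells (1500/well) were treated with compounds for 40 h at 37 °C in complete medium; intracellular ATP was read by CellTiter-Glo luminescence. Data were normalized to DMSO and 100 uM tamoxifen, and AC50 came from Hill fits.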
Assay [2] in a line: Cell Viability - SH-SY5Y (AID 544).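 Further: cells exposed to compound for 40 hours; nearly all actives have a fitted effect of over 55% in size.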 To be noted: SH-SY5Y neuroblastoma cell viability; viability change, negative = cytotoxic: at 92.2 µM (top of the series). The essentials: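 Cytotoxicity measured via ATP-dependent luciferase luminescence (CellTiter-Glo) following 40 h, 37 °C exposure of 1500 SH-SY5Y cells per well. Concentration-response data were fitted with the standard Hill equation to give AC50.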

Assay [3] is described as follows: Cell Viability - Mesenchymal (AID 546).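 Further: cells exposed to compound for 40 hours before reading.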 Conditions: mesenchymal cells viability, qHTS; series mostly up to 91.7 µM. The essentials:
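In this qHTS cytotoxicity format, glomerulus-derived human mesenchymal kidney cells received compound for 40 hr, then luciferase-based ATP quantitation. Concentration-response data were fitted with the Hill equation.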
In general terms: qHTS replaces the single test concentration by a dilution series.

Assay [4] can be described thus: Cellular Toxicity (caspase-3) Mesangial (AID 660).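 Further: combined caspase 3 and 7 activity read by Caspase-Glo luminescence; cells exposed to compound for 16 h before the caspase read.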 Conditions: mesangial cells, normalized: DMSO 0%, 100 µM tamoxifen 100%; series mostly up to 91.7 µM. The essentials: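 Caspase 3/7 activation measured by Caspase-Glo 3/7 luminescence (20 min, room temperature) following 16 h exposure of mesangial cells (1000/well); AC50 from Hill-equation fit, normalized to DMSO and 100 uM tamoxifen.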

A short description of assay [5]: Cellular Toxicity (caspase-3) SK-N-SH (AID 661).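 Further: 0% = DMSO basal and 100% = 10 µM staurosporine.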 To be noted: SK-N-SH caspase-3 activation, qHTS; series mostly up to 91.7 µM. The essentials:
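Caspase 3/7 activation was read by luminogenic substrate cleavage after 16 hour treatment of SK-N-SH cells. Signal was scaled between DMSO and 10 uM staurosporine, and concentration-response data were fitted with the Hill equation for AC50.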

Assay [6] can be described thus: Cell Viability - LYMP2-023 (AID 975).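 Further: cellular ATP measured by luciferase luminescence as viability proxy; cells exposed to compound for 24 hours at 37 °C; plate controls were DMSO only for no effect and 92 µM tetraoctylammonium bromide control for full effect; nearly all actives have a fitted effect of over 55% in size.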 To be noted: LYMP2-023 lymphoblastoid cell viability; series mostly up to 92.2 µM. In short, it runs like this: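 Intracellular ATP, read by CellTiter-Glo luminescence, reports viability after 24 hr compound exposure at 37 C. 2500 lymphoblastoid cells/well (LYMP2-023) seeded 5 hr beforehand; Hill fits give AC50; positive control tetraoctylammonium bromide.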

Assay [7] is described as follows: Cell Viability - LYMP2-014 (AID 983).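 Further: plate controls were DMSO only for no effect and 92 µM tetraoctylammonium bromide for full effect; nearly all actives have a fitted effect of over 50% in size.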 To be noted: LYMP2-014 lymphoblastoid cells, viability qHTS; series mostly up to 92.2 µM. The essentials: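 Intracellular ATP loss, read by luciferase luminescence, measures acute cytotoxicity after 24 h compound exposure of lymphoblastoid LYMP2-014 cells (2500/well, 37 C). Concentration-response data fitted to the Hill equation for AC50.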

Assay [8] is described as follows: Cell Viability - LYMP2-026 (AID 989). Further: on the % scale 0 is the no-effect control and ±100 the full control effect; nearly all actives have a fitted effect of over 50% in size. Conditions: LYMP2-026 lymphoblastoid cell viability, qHTS; series mostly up to 92.2 µM. In short, it runs like this:
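Cytotoxicity read as ATP-dependent luminescence (CellTiter-Glo, 30 min room temperature) after 24 h compound treatment at 37 C. LYMP2-026 lymphoblastoid line seeded at 2500 cells/well; AC50 derived by standard Hill equation.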

Assay [9] concerns the target Peroxisome proliferator-activated receptor delta (Homo sapiens) (UniProt Q03181). In words: qHTS assay for small molecule agonists of peroxisome proliferator-activated receptor delta signaling (AID 588534; calls by dose curve;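 further: 0% = DMSO basal wells and 100% = positive control agonist at 10 µM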). Conditions: HEK293T PPARdelta-UAS-bla, beta-lactamase ratio, 18 h; series mostly up to 76.7 µM. In short, it runs like this:
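Agonist-mode beta-lactamase reporter readout (CCF4 dye, 2 h at RT) after 18 h at 37 °C exposure to a titration; Hill-equation fitting gave EC50 and maximal response.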

For assay [10], the target named is Vitamin D3 receptor (Homo sapiens) (UniProt P11473). In words: qHTS assay for small molecule antagonists of vitamin D receptor signaling (AID 588541; calls by dose curve;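 further: receptor activated by calcitriol during compound treatment; on the % scale 0 is the no-effect control and ±100 the full control effect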). Conditions: HEK293T VDR-UAS-bla, beta-lactamase ratio, antagonist mode; series mostly up to 76.7 µM. The essentials: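 VDR-UAS-bla HEK293T cells (2000/well, 2% charcoal-stripped FBS) were treated with titrated compounds plus 1-alpha,25-dihydroxyvitamin D3 (50 nM or 3 nM final) for 16 h at 37 C. CCF4 beta-lactamase fluorescence was read; Hill fits gave IC50.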
Sequence of Vitamin D3 receptor (Homo sapiens) (P11473 whole entry, looked up): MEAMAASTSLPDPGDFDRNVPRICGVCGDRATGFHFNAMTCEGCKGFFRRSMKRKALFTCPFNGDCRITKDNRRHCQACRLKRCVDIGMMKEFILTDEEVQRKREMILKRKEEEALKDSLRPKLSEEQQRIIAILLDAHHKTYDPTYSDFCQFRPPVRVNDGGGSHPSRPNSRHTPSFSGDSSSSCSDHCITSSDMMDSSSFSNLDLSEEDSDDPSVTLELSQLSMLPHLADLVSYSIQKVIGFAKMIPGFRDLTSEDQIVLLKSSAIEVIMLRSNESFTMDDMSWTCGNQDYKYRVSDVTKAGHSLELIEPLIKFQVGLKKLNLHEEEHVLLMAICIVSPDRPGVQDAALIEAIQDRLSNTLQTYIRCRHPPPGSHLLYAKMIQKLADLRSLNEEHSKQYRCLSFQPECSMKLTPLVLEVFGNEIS

The target is the same in assay [11]. Briefly: qHTS assay for small molecule agonists of vitamin D receptor signaling (AID 588543; calls by dose curve;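 further: 0% = DMSO basal and 100% = reference agonist control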). Conditions: HEK293T VDR-UAS-bla, beta-lactamase ratio, 16 h; series mostly up to 76.8 µM. In short, it runs like this: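 GeneBLAzer VDR-UAS-bla HEK293T cells in 2% charcoal-stripped FBS medium were dosed with compound titrations for 16 h at 37 °C; CCF4 β-lactamase readout (405 nm ex, 460/530 nm em). EC50 and efficacy from Hill fits, normalized to 50 nM calcitriol (100%) and DMSO (0%).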

Assay [12] has as its target Voltage-gated inwardly rectifying potassium channel KCNH2 (Homo sapiens) (UniProt Q12809). In words: qHTS Assay for Small Molecule Inhibitors of the Human hERG Channel Activity (AID 588834).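 Further: top concentration of the series differs between compounds; on the % scale 0 is the no-effect control and ±100 the full control effect; lower thallium flux fluorescence means stronger hERG block; nearly all actives have a fitted effect of over 50% in size.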 Conditions: U2OS BacMam hERG, FluxOR thallium flux fluorescence; series mostly up to 92.2 µM. The essentials:
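In hERG-transduced U2OS cells, dye-loaded for 1 hr at room temperature in dark, test compounds incubated 10 min at 37 °C before thallium stimulation. AC50 values derived by Hill modelling of concentration-response.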

Assay [13] in a line: qHTS assay for small molecule activators of the p53 signaling pathway (AID 651743; active means well fitted activation curve with a large enough effect in the signal ratio, not every such curve was filed as active; the % refers to the signal ratio; further: potency means the concentration at half of the fitted maximal effect; on activation: % of control where 0% means no effect). Conditions: HCT-116 p53RE-bla, beta-lactamase FRET ratio, 16 h; activation: stronger effect = higher value. The essentials: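 Agonist-mode quantitative HTS in HCT-116 cells carrying a p53-response-element beta-lactamase reporter; 16 h compound treatment at 37 C, then FRET substrate loading for 2 h at room temperature and fluorescence read.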

Assay [14] can be described thus: qHTS assay for small molecule disruptors of the mitochondrial membrane potential - 1 hr assay (AID 651754; calls by dose curve; further: on the % scale 0 is the no-effect control and ±100 the full control effect; nearly all actives have a fitted effect of over 35% in size). To be noted: series mostly up to 92.2 µM. The essentials:
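Mitochondrial potential in living HepG2 cells after 1 hr compound treatment at 37C was read with Mito-MPS dye added for a further 30 min. Red aggregate and green monomer fluorescence were measured; loss of potential leaves dye as cytoplasmic monomers.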

For assay [15], the target named is Nuclear receptor ROR-gamma (Homo sapiens) (UniProt P51449). Briefly: qHTS assay for small molecule antagonists of the retinoid-related orphan receptor gamma (ROR-gamma) signaling pathway (AID 651802). Further: nearly all actives have a fitted effect of over 60% in size. Further: potency means the concentration at half of the fitted maximal effect. Conditions: ROR-gamma antagonist cell reporter assay; series mostly up to 92.2 µM. In short, it runs like this:
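Luminescence (One-Glo, 30 min RT) measured 16 h after compound addition and doxycycline induction at 37C. Reporter: RORE-luciferase under TET-inducible ROR-gamma in CHO cells.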

The nature of assay [16]: qHTS assay for small molecule agonists of the antioxidant response element (ARE) signaling pathway measured by Nrf2-dependant transcriptional activity - cell viability counter screen (AID 720653; active means well fitted curve in the direction sought with a large enough effect in the repeat runs; an effect the other way counts as inactive or inconclusive; further: on the % scale 0 is the no-effect control and ±100 the full control effect). To be noted: ARE-bla HepG2 viability, CellTiter-Glo ATP luminescence, 16 h; stronger effect = lower value. In short, it runs like this: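 ARE-bla HepG2 cells (2,000/well) rested 5 hrs at 37C/5% CO2, then exposed to compounds in DMSO for 16 hrs. Viability was read in the same wells as intracellular ATP by luminescence, 30 min at room temperature after reagent addition.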

The nature of assay [17]: Cellular Toxicity (caspase-3) HepG2 (AID 654).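 Further: cells exposed to compound for 16 hours before reading; 0% = DMSO alone and 100% = caspase signal from 100 µM tamoxifen.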 To be noted: HepG2 caspase-3 activation, luminescence, 0% = DMSO only, 100% = tamoxifen; series mostly up to 92.2 µM. The essentials:
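Caspase 3/7 activation is measured as a luminescence increase (aminoluciferin substrate) after 16 h compound exposure of human hepatocarcinoma HepG2 cells. AC50 values are Hill fits, scaled between DMSO baseline and 100 uM tamoxifen stimulation.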

Assay [18] is described as follows: Cellular Toxicity (caspase-3) HUV-EC-C (AID 656). To be noted: HUV-EC-C cells, caspase-3 activation (apoptosis), vehicle = 0, 100 µM tamoxifen = 100%; series mostly up to 92.2 µM. The essentials: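 HUV-EC-C endothelial cells, 1000/well, were pre-incubated 5 hr at 37°C, then exposed to compounds for 16 hr at 37°C. Caspase-Glo 3/7 luminescence was read after 20 min at room temperature. AC50 came from Hill fits, normalized to DMSO and 100 uM tamoxifen.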

Assay [19] can be described thus: Cellular Toxicity (caspase-3) Hek293 (AID 664).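 Further: cells exposed to compound for 16 h at 37 °C before readout.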 Conditions: HEK293 caspase-3 activation, DMSO = 0%, 100 µM tamoxifen = 100%; at 92.2 µM (top of the series). In short, it runs like this:
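Concentration-response qHTS: caspase 3/7 activation measured by luminescent aminoluciferin substrate cleavage after 16 h compound exposure of Hek 293 cells. AC50 from Hill equation, with DMSO as basal and 100 uM tamoxifen as 100%.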

Assay [20] is described as follows: Cellular Toxicity (caspase-3) NIH 3T3 (AID 666).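 Further: caspase signal read after 16 h compound exposure; 0% = DMSO basal and 100% = 100 µM tamoxifen stimulation.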 To be noted: NIH 3T3 caspase-3 activation, apoptosis/toxicity; series mostly up to 92.2 µM. The essentials:
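Caspase-Glo 3/7 luminescence reported caspase activation in 1000 NIH 3T3 cells/well after 16 h compound exposure at 37 C. DMSO set basal and 100 uM tamoxifen set 100% stimulation; concentration-response modeled with the Hill equation for AC50.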

Unmarked numbers belong to inactive results. Results filed as inconclusive are left out. Active and inactive are the calls of the source. Unless noted, the call rests on the fitted dose curve; in most records, active means well fitted curve in the direction sought with a large enough effect; inconclusive means small, poorly fitted or top-dose-only effect, or another doubt; inactive means no such curve, though single readings can be large; an effect the other way counts as inactive or inconclusive.

Sequence of Peroxisome proliferator-activated receptor delta (Homo sapiens) (Q03181 whole entry, looked up): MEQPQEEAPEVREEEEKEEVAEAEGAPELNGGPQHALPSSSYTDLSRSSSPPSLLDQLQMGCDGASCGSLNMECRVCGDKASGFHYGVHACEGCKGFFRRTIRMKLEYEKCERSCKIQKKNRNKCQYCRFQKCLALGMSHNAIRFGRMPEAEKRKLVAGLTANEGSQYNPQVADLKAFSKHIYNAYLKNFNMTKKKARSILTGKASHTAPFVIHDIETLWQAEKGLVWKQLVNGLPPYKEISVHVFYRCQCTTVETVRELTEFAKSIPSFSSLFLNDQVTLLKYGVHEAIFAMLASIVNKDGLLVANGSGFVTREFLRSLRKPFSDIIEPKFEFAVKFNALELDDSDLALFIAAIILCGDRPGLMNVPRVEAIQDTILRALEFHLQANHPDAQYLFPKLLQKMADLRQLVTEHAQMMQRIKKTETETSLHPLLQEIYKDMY
Sequence of Nuclear receptor ROR-gamma (Homo sapiens) (P51449 whole entry, looked up): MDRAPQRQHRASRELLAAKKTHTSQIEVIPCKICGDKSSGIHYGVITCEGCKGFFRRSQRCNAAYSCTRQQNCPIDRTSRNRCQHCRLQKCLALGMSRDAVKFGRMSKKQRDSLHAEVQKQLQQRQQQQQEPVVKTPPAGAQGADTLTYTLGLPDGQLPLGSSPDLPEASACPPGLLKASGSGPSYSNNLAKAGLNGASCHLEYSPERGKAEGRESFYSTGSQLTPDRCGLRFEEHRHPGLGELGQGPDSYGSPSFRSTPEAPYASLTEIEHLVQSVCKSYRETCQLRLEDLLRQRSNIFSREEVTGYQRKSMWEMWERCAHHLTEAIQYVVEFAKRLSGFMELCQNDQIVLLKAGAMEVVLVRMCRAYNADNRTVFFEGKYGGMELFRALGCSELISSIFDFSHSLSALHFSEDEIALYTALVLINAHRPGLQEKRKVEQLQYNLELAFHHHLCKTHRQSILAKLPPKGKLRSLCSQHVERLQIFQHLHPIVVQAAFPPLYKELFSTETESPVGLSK
Sequence of Voltage-gated inwardly rectifying potassium channel KCNH2 (Homo sapiens) (Q12809 whole entry, looked up): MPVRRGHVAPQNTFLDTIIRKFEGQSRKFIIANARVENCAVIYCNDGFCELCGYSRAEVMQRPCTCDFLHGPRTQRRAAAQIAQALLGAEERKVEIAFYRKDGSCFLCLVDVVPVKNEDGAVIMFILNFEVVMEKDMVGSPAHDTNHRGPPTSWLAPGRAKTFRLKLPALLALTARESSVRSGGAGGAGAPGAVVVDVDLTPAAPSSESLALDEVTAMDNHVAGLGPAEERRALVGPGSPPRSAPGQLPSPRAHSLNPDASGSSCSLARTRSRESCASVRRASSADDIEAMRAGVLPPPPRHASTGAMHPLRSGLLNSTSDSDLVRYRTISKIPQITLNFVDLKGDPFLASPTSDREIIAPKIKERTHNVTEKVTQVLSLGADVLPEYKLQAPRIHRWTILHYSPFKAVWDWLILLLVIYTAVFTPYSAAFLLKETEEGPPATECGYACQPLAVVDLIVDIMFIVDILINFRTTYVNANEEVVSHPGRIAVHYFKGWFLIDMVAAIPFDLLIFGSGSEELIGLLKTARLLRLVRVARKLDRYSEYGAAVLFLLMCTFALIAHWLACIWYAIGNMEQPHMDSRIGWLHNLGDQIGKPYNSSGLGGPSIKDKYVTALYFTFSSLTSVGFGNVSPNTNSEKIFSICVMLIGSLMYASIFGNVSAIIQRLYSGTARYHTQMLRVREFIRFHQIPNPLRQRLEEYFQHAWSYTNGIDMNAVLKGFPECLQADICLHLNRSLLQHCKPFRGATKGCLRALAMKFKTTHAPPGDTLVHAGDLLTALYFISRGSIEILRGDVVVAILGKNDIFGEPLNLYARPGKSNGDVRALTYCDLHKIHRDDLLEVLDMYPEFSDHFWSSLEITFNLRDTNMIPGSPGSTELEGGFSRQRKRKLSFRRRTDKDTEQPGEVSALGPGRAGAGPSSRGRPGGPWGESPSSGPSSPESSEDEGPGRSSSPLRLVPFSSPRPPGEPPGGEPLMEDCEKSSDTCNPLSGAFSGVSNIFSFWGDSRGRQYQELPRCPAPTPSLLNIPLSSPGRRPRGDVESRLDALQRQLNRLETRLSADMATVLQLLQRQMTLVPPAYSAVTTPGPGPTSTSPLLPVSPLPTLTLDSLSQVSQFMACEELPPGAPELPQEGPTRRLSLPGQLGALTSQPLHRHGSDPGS

In the case of `Nn1cnnc1`, the Potency in [1] was over 92 µM. Also, the Potency entry in assay [2], in assay [3], in assay [5], in assay [6], in [7] and in assay [8] was “inactive” throughout. Further, the Potency entry in assay [12], in assay [14] and in assay [15] was “inactive” in each case. In addition, the compound was classed as inactive in assay [4], in [9], in [10] and in [11]. Moreover, the activation in assay [13] is 0.253%. Further, the max response in assay [16] is -3.98%.

Consider `CN(C)c1ccc(N=Nc2ccccc2)cc1`, for which, in assay [1], the Potency is over 92 µM. The Potency entry in assay [3], in assay [6], in assay [7] and in assay [12] was “inactive” throughout. The compound was classed as inactive in assay [17], in assay [18], in [4], in [9], in assay [10] and in assay [11]. The caspase-3 activation in [19] is -8.79%. For the same compound, the activation in [13] was -7.04%. Moreover, the max response in [16] is -5.92%.

Take `C=C(Cl)CCl`: the Potency in assay [1] is over 92 µM. The Potency entry in assay [2], in assay [3], in [5], in assay [6], in [7] and in assay [8] was “inactive” in each case. Besides, the Potency entry in assay [12], in assay [14] and in assay [15] was “inactive” throughout. In addition, the call in assay [17], in assay [18], in assay [4], in assay [9], in [10] and in assay [11] was inactive. For the same compound, in assay [19], the caspase-3 activation is 0.722%. For the same compound, the activation in [13] is -0.495%. The max response in assay [16] was 19%.

On to `Oc1cc(Cl)c(Cl)c(Cl)c1Cl`, for which the Potency entry in [3], in [5], in assay [20], in [6], in assay [7] and in assay [12] was “inactive” in each case. Besides, the compound was called inactive in assay [17]. Also, the Potency in [13] is 39.8 µM (active); in assay [15] it was 23.7 µM (active).

As for `c1ccc2c(c1)ccc1cc3c(ccc4ccccc43)cc12`, in assay [13], the Potency is 39.8 µM (active). Also, in assay [15], the Potency entry was “inactive”.
